Screening data as filed in PubChem BioAssay.
Many of the other results were omitted from the sample, so hits are more common in it than they were.
DT40 TDP1 CPT – DT40-hTDP1 cell growth loss with CPT | chicken DT40 Tdp1-/-;hTDP1 cells + 20 nM CPT, ATP luminescence, 48 h | 420,000 compounds, 12% hits | Potency, µM (highest dose often 46.2 µM), for inactives: top-dose activity change, negative = growth inhibition, hits mostly inhibitors; also: potency is read from the fitted curve at half-maximal effect; nearly all actives have a fitted effect of over 55% in size
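Chicken DT40 Tdp1-/- cells stably complemented with human TDP1 were seeded at 400 cells/well in medium containing 20 nM camptothecin, exposed to pin-transferred compounds, and grown at 37 °C for at least 48 hr. Viability was read as ATP luminescence.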
DT40 TDP1 no CPT – qHTS for Inhibitors of human tyrosyl-DNA phosphodiesterase 1 (TDP1): qHTS in cells in absence of CPT. DT40 Tdp1-/- hTDP1 cells, no CPT, ATP luminescence, 48 h. AID 686978, 2013. Potency, µM (titrated, usually from 46.2 µM), for inactives: at the top dose activity change, negative = growth inhibition, actives largely listed as inhibitors. 420,000 compounds, 15% hits; also: potency is read from the fitted curve at half-maximal effect; nearly all actives have a fitted effect of over 55% in size
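No-CPT arm: Tdp1-/-;hTDP1 DT40 cells (400/well) plus compounds, incubated ≥48 hr at 37 °C. Readout CellTiter-Glo luminescence.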
12-LOX inh – inhibitors of human 12S-lipoxygenase ALOX12 | purified 12hLO, xylenol orange hydroperoxide absorbance | 580,000 compounds, 1.1% hits | Potency, µM (titrated, usually from 108 µM), without a hit: at the top dose activity change, negative = inhibition, most hits filed as inhibitors; also: potency is read from the fitted curve at half-maximal effect
Target sequence (P18054 whole entry, looked up): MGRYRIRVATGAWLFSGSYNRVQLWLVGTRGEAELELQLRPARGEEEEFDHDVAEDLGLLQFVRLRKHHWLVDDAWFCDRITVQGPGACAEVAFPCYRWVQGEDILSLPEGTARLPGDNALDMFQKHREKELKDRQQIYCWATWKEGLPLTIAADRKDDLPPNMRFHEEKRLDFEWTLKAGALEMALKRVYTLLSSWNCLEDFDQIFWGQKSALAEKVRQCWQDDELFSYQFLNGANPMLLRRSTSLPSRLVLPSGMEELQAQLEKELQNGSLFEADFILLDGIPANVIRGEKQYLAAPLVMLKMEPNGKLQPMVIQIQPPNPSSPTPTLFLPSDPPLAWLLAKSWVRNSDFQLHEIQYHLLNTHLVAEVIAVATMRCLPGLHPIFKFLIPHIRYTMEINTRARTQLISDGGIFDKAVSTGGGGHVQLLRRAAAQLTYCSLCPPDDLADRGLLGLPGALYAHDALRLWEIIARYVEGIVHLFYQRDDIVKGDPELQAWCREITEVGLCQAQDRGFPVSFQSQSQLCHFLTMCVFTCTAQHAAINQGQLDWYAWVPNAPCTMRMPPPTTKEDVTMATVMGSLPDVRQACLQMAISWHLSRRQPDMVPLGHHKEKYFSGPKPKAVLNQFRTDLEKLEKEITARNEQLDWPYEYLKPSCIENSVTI
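Purified human 12hLO at 150 nM in 25 mM Hepes, 0.01% Triton X-100, pH 7.0, preincubated 15 min at room temperature with compound. Reaction started with 40 uM arachidonic acid, 30 min at room temperature. Hydroperoxide measured by Fe-xylenol orange, 573/405 nm absorbance ratio.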
HT1080 IDH1KD tx – kills HT-1080 cells with IDH1 knockdown | Potency, µM (titrated, usually from 46.1 µM), inactives show at the highest dose activity, negative = toxicity, hits mostly cytotoxic | AID 686971 | 360,000 compounds, 2% hits | HT-1080 IDH1 knockdown viability, ATP luminescence, 48 h;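 also: potency is read from the fitted curve at half-maximal effect; 0% = DMSO wells and -100% = cell-free medium wells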
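In this qHTS, HT-1080 cells depleted of IDH1 are exposed for 48 h at 37 °C to compound titrations. Toxicity is scored from CellTiter-Glo luminescence, with DMSO as full viability and medium alone as none.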
HT1080-NT tox – kills 2HG-producing HT-1080-NT fibrosarcoma cells; HT-1080-NT fibrosarcoma viability, CellTiter-Glo ATP luminescence, 48 h; Potency, µM (series often up to 46.1 µM), for inactives: at the highest dose activity, negative = less viability, actives largely listed as cytotoxic; 360,000 compounds, 1.6% hits; AID 686970;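 also: NT is the 2HG producing partner of a matched IDH1 knockdown line; potency is read from the fitted curve at half-maximal effect; 0% = DMSO-treated cells and -100% = media-only wells without cells; nearly all actives have a fitted effect of over 55% in size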
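Viability of the 2HG-overproducing fibrosarcoma line after 48 hours of compound exposure at 37 degrees C was determined by luminescence with CellTiter-Glo, and concentration-effect curves were then fitted and categorized.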
IL-1B inflam inh – blocks inflammasome-driven IL-1 beta release. THP-1 LPS/ATP IL-1B secretion, AlphaLISA, 16 h; hits give low values. activity change, % at 57.5 µM. 360,000 compounds, 4.7% hits. AID 743279; in the data active = activity change below about -50%; inconclusive = mostly about -30% to -49%
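THP-1 cells pretreated 1 hr with compounds (up to 57.5 uM final), then stimulated with LPS (250 ng/mL final) plus ATP (1.25 mM final); secreted IL-1B measured by AlphaLISA after 16 hr, decreased signal indicating inhibition.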
Starred values were filed as active, the others as inactive; ! = not active in a repeat; [ ] = another dose, or the depositor's remark. Unless noted, calls follow the shape of the dose curve; as a rule, active = well fitted curve in the direction sought with a large enough effect; inconclusive = small, poorly fitted or top-dose-only effect, or another doubt; inactive = no such curve, though single readings can be large; an effect the other way counts as inactive or inconclusive. Unless noted, % is scaled to controls: 0 for no effect and ±100 for the full control effect.

Screening CCOc1cc(/C=C/c2cc(C(F)(F)F)[nH]c(=O)n2)ccc1O returned DT40 TDP1 CPT inconclusive, DT40 TDP1 no CPT inconclusive, 12-LOX inh inconclusive, HT1080 IDH1KD tx inconclusive, HT1080-NT tox inconclusive and IL-1B inflam inh -62.6*.
CC(C)(C)C(N)CN1CCCC1 (stereo not drawn) was read as 12-LOX inh 7.3%.
COc1ccc(/C=C(/C#N)C(=O)Nc2cccc3ncccc23)cc1OC was read as 12-LOX inh 15.8µM*.
Screening COc1ccc(CCn2c(=O)c3cccnc3n(CC(=O)Nc3cccc(C)c3)c2=O)cc1OC returned DT40 TDP1 CPT -14.7%, DT40 TDP1 no CPT -12.7% and 12-LOX inh -12.9%.
For NC(=O)c1ccccc1NC(=O)C(c1ccccc1)c1ccccc1 the results were DT40 TDP1 CPT inconclusive, DT40 TDP1 no CPT 29.1µM*, 12-LOX inh 19.4%, HT1080 IDH1KD tx -19.8%, HT1080-NT tox -15.7% and IL-1B inflam inh -7.2.
`Cc1cc(C)c2oc(C(=O)Nc3ccc(S(=O)(=O)N4CCCC(C)C4)cc3)cc(=O)c2c1` (stereo not drawn) gave DT40 TDP1 CPT 14.6µM*, DT40 TDP1 no CPT inconclusive, 12-LOX inh 1.8%, HT1080 IDH1KD tx 4.2%, HT1080-NT tox 13.4% and IL-1B inflam inh 11.1.
Cc1nc(N/N=C/c2cccnc2)cc(N2CCOCC2)n1 was read as DT40 TDP1 CPT inconclusive, DT40 TDP1 no CPT inconclusive, 12-LOX inh -2.4%, HT1080 IDH1KD tx 0.1%, HT1080-NT tox -5.1% and IL-1B inflam inh -64.3*.
`CCc1ccc(-n2c(=O)c3ccccc3n(CC(=O)C(C)(C)C)c2=O)cc1` gave DT40 TDP1 CPT inconclusive, DT40 TDP1 no CPT 18.4µM*, 12-LOX inh -16.0%, HT1080 IDH1KD tx 3.0%, HT1080-NT tox 1.5% and IL-1B inflam inh 0.0.
For Cc1ccc(S(=O)(=O)NCCNC(=O)c2cn(C)c3ccccc23)cc1 the results were 12-LOX inh 16.2%.
`Cc1occc1C(=O)N1CCC2(CCCN(Cc3ccc(F)c(F)c3)C2)C1` (stereo not drawn) gave DT40 TDP1 CPT 14.6µM*, DT40 TDP1 no CPT 16.4µM*, 12-LOX inh 0.6%, HT1080 IDH1KD tx -20.5%, HT1080-NT tox -23.1% and IL-1B inflam inh -24.7.
Screening CCOc1ccc(C(=O)Nc2ccc3nc(SCC(=O)N(C)c4ccccc4)sc3c2)cc1 returned DT40 TDP1 CPT 2.06µM*, DT40 TDP1 no CPT 3.66µM* and 12-LOX inh -26.5%.
For O=C1C2CCCCC2C(=O)N1c1cccc(OS(=O)(=O)c2ccccc2)c1 (stereo not drawn) the results were DT40 TDP1 CPT 1.2%, DT40 TDP1 no CPT -5.2%, 12-LOX inh -3.2%, HT1080 IDH1KD tx 0.8%, HT1080-NT tox 9.7% and IL-1B inflam inh 15.0.
N#C/C(=C\c1ccc([N+](=O)[O-])o1)C(=O)NC1CCCCC1 was read as 12-LOX inh 15.8µM*.
Screening Cc1ccc(NC(=O)c2cnccn2)cc1S(=O)(=O)N(C)C returned DT40 TDP1 CPT 0.5%, DT40 TDP1 no CPT -11.9%, 12-LOX inh 2.9%, HT1080 IDH1KD tx 9.8%, HT1080-NT tox 4.8% and IL-1B inflam inh 0.0.
CC(=O)Nc1ccc(NC(=O)CN2C(=O)NC3(CCC(C)CC3)C2=O)cc1 (stereo not drawn) was read as 12-LOX inh 21.0%.
Screening Fc1ccc(CSc2nc3ccccc3s2)cc1 returned 12-LOX inh 18.1%.
Screening Nc1ncc(-c2ccccc2)n1CC1CCCO1 (stereo not drawn) returned DT40 TDP1 CPT inconclusive, DT40 TDP1 no CPT 18.4µM*, 12-LOX inh 0.0%, HT1080 IDH1KD tx -2.2%, HT1080-NT tox -2.5% and IL-1B inflam inh -25.6.
COc1ccc(-c2nc(CSCC(=O)N3CCOCC3)c(C)o2)cc1OC was read as 12-LOX inh 10.6%.
COc1ccc(-c2nc3ccccc3c(=O)n2O)cc1 was read as DT40 TDP1 CPT -13.8%, DT40 TDP1 no CPT 26.0%, 12-LOX inh 27.7%, HT1080 IDH1KD tx inconclusive, HT1080-NT tox inconclusive and IL-1B inflam inh -22.4.
Screening CCOc1cc(NC(=O)c2ccco2)c(OCC)cc1NC(=O)Cc1cccc(OC)c1 returned DT40 TDP1 CPT inconclusive, DT40 TDP1 no CPT 25.9µM*, 12-LOX inh 0.0%, HT1080 IDH1KD tx -17.0%, HT1080-NT tox -8.7% and IL-1B inflam inh -21.4.
`COc1cc(CNc2nc(C)c([N+](=O)[O-])c(C)c2C#N)cc(OC)c1OC` gave DT40 TDP1 CPT 20.6µM*, DT40 TDP1 no CPT 18.4µM*, 12-LOX inh -10.1%, HT1080 IDH1KD tx -14.2%, HT1080-NT tox -1.5% and IL-1B inflam inh 38.8.
For Cc1ccc(C)c(NC(=O)Cn2c(=O)n(Cc3cccs3)c(=O)c3cccnc32)c1 the results were DT40 TDP1 CPT 18.4µM*, DT40 TDP1 no CPT 13µM* and 12-LOX inh inconclusive.
Screening Cc1cccc(-n2[nH]c3c4c(ccc3c2=O)C(=O)c2ccccc2C4=O)c1 returned DT40 TDP1 CPT 20.6µM*, DT40 TDP1 no CPT inconclusive, 12-LOX inh -5.6%, HT1080 IDH1KD tx -1.7%, HT1080-NT tox -1.9% and IL-1B inflam inh -26.6.
Screening O=C(Nc1ccc2oc(-c3cccnc3)nc2c1)c1cccnc1 returned DT40 TDP1 CPT -24.0%, DT40 TDP1 no CPT inconclusive, 12-LOX inh 50.2%, HT1080 IDH1KD tx -8.8%, HT1080-NT tox 11.5% and IL-1B inflam inh -9.2.
`O=C(COc1ccccc1Cl)Nc1cccc(NC(=O)c2ccco2)c1` gave 12-LOX inh 7.3%.
Screening COc1ccc(OC)c(NC(=O)c2sc3ncnc(N4CCN(c5ccccn5)CC4)c3c2C)c1 returned DT40 TDP1 CPT inconclusive, DT40 TDP1 no CPT 20.6µM*, HT1080 IDH1KD tx 17.5%, HT1080-NT tox inconclusive and IL-1B inflam inh 14.1.
COc1ccc(NC(=O)[C@H]2CCC[C@H]2NC(=O)c2cnc(C)cn2)cc1 was read as 12-LOX inh 40.4%.
For Cc1ccc(S(=O)(=O)N2CCOCC2)cc1C(=O)Nc1cc(Cl)ccc1N1CCOCC1 the results were DT40 TDP1 CPT 23.1µM*, DT40 TDP1 no CPT inconclusive, 12-LOX inh inconclusive, HT1080 IDH1KD tx 4.8%, HT1080-NT tox -0.4% and IL-1B inflam inh -12.2.
`CCCCCCCNC(=O)CCC(=O)NCCOC` gave 12-LOX inh -11.3%.
